Bioassay records deposited in PubChem by several laboratories.
KCC2 mod: modulators of human KCC2 chloride dependent transport; Q9H2X9; KCC2 cells, thallium flux FluoZin-2 fluorescence; B-score of Tl+ flux slope (higher = more flux/activation; lower = inhibition) at 10 µM; actives 2.2% (n = 190,000); AID 1456;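 active = thallium flux slope and its plate-corrected score both differing from the plate sample mean at a set confidence after two filtering rounds, in either direction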;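 also: slope of fluorescence scaled to starting intensity during 10 to 20 s after thallium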
EP2 modulator: modulates human prostaglandin E2 receptor EP2 signaling | AID 940 | EP2-expressing cells, cAMP HTRF FRET, PGE2 co-stimulation | P43116 | induction, % at 25 µM | actives 0.83% (n = 260,000);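 active = compounds whose cAMP rise, as percent of the full-agonist control response, exceeds 60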;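 also: rat C6 glioma line stably carrying human EP2 under a CMV promoter; the protocol text gives 20 µM as final concentration; 100% = response of wells given 1 µM PGE2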
PGE2 EP2 inh: EP2 receptor (human) inhibition. C6 glioma cells expressing human EP2, cAMP TR-FRET; cells stimulated with saturating PGE2. AID 1422. inhibition, % at 25 µM. P43116. actives 0.52% (n = 260,000);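 active = percent inhibition above 40 after rounding to a whole number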;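 also: rat C6 glioma host cells with rolipram phosphodiesterase inhibitor present; the protocol text gives 20 µM as final concentration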
S1P3 antagonist: S1P3 (human) receptor antagonism | actives 0.27% (n = 170,000) | Q99500 | CHO S1P3 NFAT-BLA reporter, FRET fluorescence, antagonist mode | inhibition, % at 4.98 µM;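 active = inhibition above the plate cutoff, the mean inhibition of test wells on that plate plus 3 SD, cut at about 28% in these data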;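 also: cells challenged with S1P at its EC80 of 0.8 µM; blue over green emission ratio from cleaved BLA substrate after 4 h stimulation; 0% = S1P-stimulated wells and 100% = unstimulated DMSO-only wells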
The depositor's hits bear a star; ! = not active in a repeat. Hits are enriched below; roughly 3.1% of the tested compounds scored in any of these assays.

CN(C)c1ccc2nc3ccc(=[N+](C)C)cc-3sc2c1 was read as KCC2 mod -2.17, EP2 modulator -222.8, PGE2 EP2 inh active and S1P3 antagonist -11.7.
Screening O=C(Cc1ccc([N+](=O)[O-])cc1)N1N=C2CCCCC2C1(O)C(F)(F)F (configuration not stated) returned KCC2 mod -0.987, EP2 modulator 72.0*, PGE2 EP2 inh 2.7 and S1P3 antagonist -7.5.
Screening O=C(NCc1cccnc1)c1ccc(COc2cccc3ccccc23)o1 returned KCC2 mod -2.45, EP2 modulator -43.9 and PGE2 EP2 inh 16.5.
Screening S=c1[nH]c(-c2ccccc2)cn1/N=C/c1cccnc1 returned KCC2 mod 1.72, EP2 modulator -28.3, PGE2 EP2 inh 5.6 and S1P3 antagonist 1.0.
For CCOC(=O)CSc1nc2ccc(C)cc2cc1CC the results were EP2 modulator 62.4* and PGE2 EP2 inh 12.2.
Screening COc1cccc(-c2cc3c(=O)n(-c4ccccc4)c(=S)[nH]c3s2)c1 returned EP2 modulator 52.2 and PGE2 EP2 inh 24.7.
Screening COc1ccc(C(c2nnnn2C(C)(C)C)N2CCN(c3nc4ccccc4s3)CC2)cc1 (configuration not stated) returned KCC2 mod -0.453, EP2 modulator 11.1, PGE2 EP2 inh 1.8 and S1P3 antagonist 18.1.
Screening COc1ccc(C2=NN(Cc3c(F)cccc3Cl)C(=O)CC2)cc1 returned KCC2 mod -0.456, EP2 modulator 63.4*, PGE2 EP2 inh 8.6 and S1P3 antagonist -3.7.
Screening Cc1ccc(-c2c(C)nn3c(NCCCO)c4c(nc23)CCC4)cc1 returned EP2 modulator -41.7.
For O=c1[nH]c(O)c(/C=C2\C=Nc3ccccc32)[nH]1 the results were KCC2 mod -0.0554, EP2 modulator -59.6, PGE2 EP2 inh 11.9 and S1P3 antagonist -0.7.
O=C(NC1CCCCC1)C(c1ccncc1)N(Cc1ccccc1)C(=O)c1ccc(-c2ccccc2)[nH]1 (configuration not stated) was read as KCC2 mod -1.9 and EP2 modulator 37.4.
Screening Cc1ccc(C(=O)c2c(C)oc3c2C(=O)C(=O)c2ccccc2-3)cc1 returned KCC2 mod -0.723, EP2 modulator -47.7 and PGE2 EP2 inh 55.5*.
For Cc1ccc(NC(=S)N/N=C/c2c(Cl)cccc2Cl)c(C)c1 the results were KCC2 mod 53.3*, EP2 modulator -5.5, PGE2 EP2 inh 5.2 and S1P3 antagonist 5.9.
Cc1ccc(Cn2nnc3c(=O)[nH]c(C4CCN(S(=O)(=O)c5cc(C)ccc5C)CC4)nc32)cc1 was read as KCC2 mod -0.564, EP2 modulator 0.8, PGE2 EP2 inh 23.9 and S1P3 antagonist -10.9.
O=C(c1ccccc1)N(CCO)Cc1cc2cc3c(cc2[nH]c1=O)OCO3 was read as EP2 modulator 11.5 and PGE2 EP2 inh 2.8.
CCOC(=O)c1ccc(N=c2ssnc2Cl)cc1 was read as KCC2 mod 0.328, EP2 modulator -48.2, PGE2 EP2 inh 7.6 and S1P3 antagonist -20.5.
CC1Cc2ccccc2N1C(=O)Cn1c(=O)oc2cc(S(=O)(=O)N3CCCCC3)ccc21 (configuration not stated) was read as EP2 modulator -10.1, PGE2 EP2 inh 14.1 and S1P3 antagonist 80.7*.
For COC(=O)c1sc2nc3c(c(-c4cccs4)c2c1N)CCCC3 the results were KCC2 mod 1.29, EP2 modulator 64.2*, PGE2 EP2 inh 10.0 and S1P3 antagonist 0.2.
`O=[N+]([O-])c1cnc(Sc2ccncn2)s1` gave KCC2 mod -3.27, EP2 modulator -43.7, PGE2 EP2 inh 69.7* and S1P3 antagonist 11.4.
O=C(Cn1c(=O)oc2cc(S(=O)(=O)N3CCCCC3)ccc21)N1CCc2ccccc21 was read as KCC2 mod -0.494 and EP2 modulator -11.8.
`CO/N=C/c1ccc(Sc2ccccc2N)c([N+](=O)[O-])c1` gave KCC2 mod 0.151, EP2 modulator 0.4 and PGE2 EP2 inh 18.6.
For O=C1c2ccccc2C(=O)N1c1ccc(Cc2ccc(N3C(=O)c4ccccc4C3=O)cc2)cc1 the results were EP2 modulator 14.7 and PGE2 EP2 inh 48.5*.
For Cc1nn(-c2ccc(S(=O)(=O)O)cc2)c(O)c1N=Nc1ccc(-c2ccc(N=Nc3ccc4c(S(=O)(=O)O)cc(S(=O)(=O)O)c(N)c4c3O)c(O)c2)cc1O.[Cu].[Cu] the results were EP2 modulator 20.8 and PGE2 EP2 inh 54.2*.
Screening CCCC(c1cc(C(C)(C)C)c(O)cc1C)c1cc(C(C)(C)C)c(O)cc1C returned EP2 modulator 25.9 and PGE2 EP2 inh 63.8*.
COc1ccc(C(=O)N2C(=S)NC(=O)/C2=C\c2ccc(C)cc2)cc1 was read as KCC2 mod 7.91*, EP2 modulator -15.2, PGE2 EP2 inh 6.4 and S1P3 antagonist -5.7.
For O=C1CC[C@@H](NCc2ccco2)[C@H](c2cc(F)cc(F)c2)N1 the results were EP2 modulator -44.7 and PGE2 EP2 inh 3.5.
`O=C(O)c1ccccc1-c1ccccc1C(=O)Nc1ccc2c(c1)[nH]c(=O)c1ccccc12` gave KCC2 mod -3.83, EP2 modulator 7.0, PGE2 EP2 inh 46.1*! and S1P3 antagonist 4.2.
For Cc1cc(Cc2c(C)c(C)c(Cc3cc(C)cc(C(C)(C)C)c3O)c(C)c2C)c(O)c(C(C)(C)C)c1 the results were EP2 modulator 16.0 and PGE2 EP2 inh 54.6*.
CNC(=S)N(Cc1ccc(Cl)cc1)Cc1cc2cc(C)c(C)cc2[nH]c1=O was read as EP2 modulator 5.1 and PGE2 EP2 inh 3.9.
Screening Cc1cccc(NC(=S)N/N=C/c2cccc(O)c2)c1C returned KCC2 mod 0.981, EP2 modulator -90.0, PGE2 EP2 inh 8.6 and S1P3 antagonist 7.4.
CCCOc1cccc(C(=O)NC(=S)Nc2cccc(C(F)(F)F)c2)c1 was read as KCC2 mod 10.5*, EP2 modulator 34.8 and PGE2 EP2 inh 6.6.
For Nc1ncnc2c1C1(CCCCC1)Cc1ccccc1-2 the results were KCC2 mod 0.227, EP2 modulator 80.5*!, PGE2 EP2 inh 9.2 and S1P3 antagonist -2.1.
For c1ccc(CSc2nnc3c4ccccc4c4ccccc4c3n2)cc1 the results were EP2 modulator 24.5, PGE2 EP2 inh 55.0*! and S1P3 antagonist -10.8.
c1ccc(-n2c3ccccc3c3ccccc32)cc1 was read as KCC2 mod 1.58, EP2 modulator 63.5*, PGE2 EP2 inh 13.1 and S1P3 antagonist -2.4.
Cc1ccc2c(c1)nnn2C1CCN(C(=O)Nc2cccc(F)c2)CC1 was read as EP2 modulator -51.1 and PGE2 EP2 inh 6.7.
COc1ccc(C2C(C(=O)c3ccc(C)o3)=C(O)C(=O)N2CCc2ccccc2)cc1OC (configuration not stated) was read as EP2 modulator 29.8 and PGE2 EP2 inh 12.4.
S=C(NN=C1CCCCCC1)Nc1ccc(Cl)cc1 was read as EP2 modulator -0.5 and PGE2 EP2 inh 11.1.
Screening COc1ccc(Cl)cc1NC(=O)C1=C(C)NC(=O)NC1c1ccc(O)cc1 (configuration not stated) returned EP2 modulator 22.2 and PGE2 EP2 inh 4.2.
CCC(C)Oc1nc(C)cc(C)c1S(=O)(=O)c1ccccc1C (configuration not stated) was read as EP2 modulator 64.1* and PGE2 EP2 inh 12.2.
